Test results reported in PubChem BioAssay (Tox21).
The source made the active and inactive calls. Entries that show only a call come without a potency. The call rests on the fitted dose curve; in most records, active means well fitted curve in the direction sought with a large enough effect in the repeat runs; inconclusive means weak or mixed curves; inactive means flat fitted curve, though single readings scatter. Positions of bridges follow the written chain, without caps; N, C: chain ends. Non-standard residues stand in square brackets, D forms with d. Residues, ends and D or L forms follow the SMILES beside them. ξ: configuration not given here. *: point of attachment. d(aThr) = C[C@@H](O)[C@@H](N)C(=O)O; ξThr(3R) = C[C@@H](O)C(N)C(=O)O; X3 = CC[C@@H](C)CCCCC(=O)*; dDab = NCC[C@@H](N)C(=O)O

Test: qHTS assay to test for compound auto fluorescence at 590 nm (red) in HepG2 cells (AID 720674)
Conditions: HepG2 autofluorescence, red 540/590 nm, 1 h; series mostly up to 46 µM
In short: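 Seeding: 2,000 HepG2 cells/well, MEM/10% FBS, overnight 37 C. Dosing: compound vs DMSO. Incubation: 1 hr, 37 C, 5% CO2. Read: fluorescence 540 ex/590 em, Rose Bengal sodium as red reference.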
Potency means the concentration at half of the fitted maximal effect.

| SMILES | Potency |
| --- | --- |
| NC(N)=NCC1COc2ccccc2O1 (stereo not drawn) | inactive |
| CC[C@]1(O)CC2CN(CCc3c([nH]c4ccccc34)[C@@](C(=O)OC)(c3cc4c(cc3OC)N(C)[C@H]3[C@@](O)(C(N)=O)[C@H](O)[C@]5(CC)C=CCN6CC[C@]43[C@@H]65)C2)C1 (stereo partly drawn) | inactive |
| NC(=O)C[C@@H](N)C(=O)O | inactive |
| CN=C(NC)NCc1ccccc1 | inactive |
| CC(C)NCC(O)COc1ccccc1-n1cccc1 (stereo not drawn) | inactive |
| CN(CCO)CC(O)Cn1cnc2c1c(=O)n(C)c(=O)n2C (stereo not drawn) (tested in a mixture with another compound) | inactive |
| COc1ccccc1N1CCN(CCCC(=O)c2ccc(F)cc2)CC1 | inactive |
| CN[C@@H]1[C@@H](O)[C@@H](O[C@@H]2[C@@H](O)[C@H](OC3OC(CN)=CCC3N)[C@@H](N)C[C@H]2N)OC[C@]1(C)O (stereo partly drawn) | inactive |
| c1ccc2cc(C3=NCCN3)ccc2c1 | inactive |
| O=C(OC[C@H]1O[C@](O)(COC(=O)c2cccnc2)[C@@H](OC(=O)c2cccnc2)[C@@H]1OC(=O)c1cccnc1)c1cccnc1 | inactive |
| CCC(=O)OCC(=O)[C@@]1(OC(=O)CC)[C@@H](C)C[C@H]2[C@@H]3CCC4=CC(=O)C=C[C@]4(C)[C@@]3(F)[C@@H](O)C[C@@]21C | inactive |
| Cc1cc(O)c2c(c1)O[C@@]1(C)CC[C@H]3C(C)(C)CCCC34CO[C@@H]2[C@H]41 (stereo partly drawn) | inactive |
| C#C[C@]1(O)CC[C@H]2[C@@H]3CCC4=C(CCC(=O)C4)[C@H]3CC[C@@]21C | inactive |
| OCC(S)CS (stereo not drawn) | inactive |
| CCCCCc1ccc(C)cc1O | inactive |
| NCCC(=O)[N-][C@@H](Cc1cnc[nH]1)C(=O)O.[Zn] | inactive |
| O=C(O)c1cc(N=Nc2ccc(O)c(C(=O)O)c2)ccc1O | inactive |
| O=C(O)c1c(Cl)c(Cl)c(Cl)c(Cl)c1-c1c2cc(I)c(=O)c(I)c-2oc2c(I)c(O)c(I)cc12 | 11.2 µM (active) |
| CCC[C@@H]1C[C@@H](C(=O)N[C@@H]([C@H]2O[C@H](SC)[C@H](O)[C@@H](O)[C@H]2O)[C@H](C)Cl)N(C)C1 | inactive |
| CC(C)N=c1cc2n(-c3ccc(Cl)cc3)c3ccccc3nc-2cc1Nc1ccc(Cl)cc1 | inactive |
| C[C@@H]1CCC2[C@@H](C)[C@@H](O)O[C@@H]3O[C@@]4(C)CC[C@@H]1[C@@]23OO4 (stereo partly drawn) | inactive |
| CC(=O)N[C@@H](C=O)[C@@H](O)[C@H](O)[C@H](O)CO | inactive |
| CCOC(=O)C1=C(COCCN)NC(C)=C(C(=O)OC)C1c1ccccc1Cl (stereo not drawn) | inactive |
| CCOC(=O)[C@@H](N)CS | inactive |
| CC[C@@H]1/C=C(\C)C[C@H](C)C[C@H](OC)[C@H]2O[C@@](O)(C(=O)C(=O)N3CCCC[C@H]3C(=O)O[C@H](/C(C)=C/[C@@H]3CC[C@@H](Cl)[C@H](OC)C3)[C@H](C)[C@@H](O)CC1=O)[C@H](C)C[C@@H]2OC | inactive |
| CCCCCCCCCCCCCCCC(=O)O[C@@H]1CC(C)=C(/C=C/C(C)=C/C=C/C(C)=C/C=C/C=C(C)/C=C/C=C(C)/C=C/C2=C(C)C[C@@H](OC(=O)CCCCCCCCCCCCCCC)CC2(C)C)C(C)(C)C1 | inactive |
| CCCCCCC(=O)O[C@H]1CC[C@H]2[C@@H]3CCc4cc(O)ccc4[C@H]3CC[C@]12C | inactive |
| CN=C1C=CC(=C(c2ccc(N(C)C)cc2)c2ccc(N(C)C)cc2)C=C1 | inactive |
| CCCC1([C@H](O)C/C=C/[C@H]2[C@H](O)CC(=O)[C@@H]2CCCCCCC(=O)OC)CCC1 | inactive |
| C=C1C(=C/C=C2\CCC[C@]3(C)[C@@H]([C@H](C)/C=C/[C@H](C)C(C)C)CC[C@@H]23)C[C@@H](O)C[C@@H]1O | inactive |

Test: qHTS assay to test for compound auto fluorescence at 535 nm (green) in HepG2 cells (AID 720675)
Conditions: green autofluorescence 485/535 nm, 1 h; series mostly up to 46 µM

| SMILES | Potency |
| --- | --- |
| CSc1nc2cc(Oc3cccc(Cl)c3Cl)c(Cl)cc2[nH]1 | inactive |
| Cc1ccc(S(=O)(=O)NC(=O)N[C@@H](C)Cc2ccccc2)cc1 | inactive |
| CC[C@@H](C)CCCCC(=O)N[C@H](CCN)C(=O)N[C@@H](C(=O)N[C@H](CCN)C(=O)N[C@@H]1CCNC(=O)C([C@@H](C)O)NC(=O)[C@@H](CCN)NC(=O)[C@@H](CCN)NC(=O)[C@@H](CC(C)C)NC(=O)[C@@H](Cc2ccccc2)NC(=O)[C@@H](CCN)NC1=O)[C@@H](C)O (stereo partly drawn) (X3-[dDab][d(aThr)][dDab][dDab][dDab][dF][dL][dDab][dDab][ξThr(3R)]; lactam 4-C) | inactive |
| COC(=O)C1=C(C)NC(C)=C(C(=O)O[C@H]2CCN(Cc3ccccc3)C2)[C@H]1c1cccc([N+](=O)[O-])c1 | inactive |
| CCCCCCCCCCCCCCCCOCCOCCOCCOCCOCCOCCOCCOCCOCCOCCOCCOCCOCCOCCOCCOCCOCCOCCOCCOCCO | inactive |
| CCC(=O)O[C@@H]1CC(=O)O[C@H](C)C/C=C/C=C/[C@H](O)[C@H](C)C[C@H](CC=O)[C@H](O[C@@H]2O[C@H](C)[C@@H](O[C@H]3C[C@@](C)(O)[C@@H](OC(=O)CC)[C@H](C)O3)[C@H](N(C)C)[C@H]2O)[C@H]1OC | inactive |
| O=C(Nc1ccc(/C=C/c2ccc(NC(=O)c3cc(S(=O)(=O)O)c4cccnc4c3O)cc2S(=O)(=O)O)c(S(=O)(=O)O)c1)c1cc(S(=O)(=O)O)c2cccnc2c1O | inactive |
| C[C@]12C=CC(=O)N[C@@H]1CC[C@@H]1[C@@H]2CC[C@]2(C)[C@@H](C(=O)Nc3cc(C(F)(F)F)ccc3C(F)(F)F)CC[C@@H]12 | inactive |
| O=C(O)CN(CC(=O)O)CC1=CC2C(=CC1=O)Oc1cc(O)c(CN(CC(=O)O)CC(=O)O)cc1C21OC(=O)c2ccccc21 (stereo not drawn) | 10 µM (active) |
| NC(N)=NCC1COc2ccccc2O1 (stereo not drawn) | inactive |
| CC[C@]1(O)CC2CN(CCc3c([nH]c4ccccc34)[C@@](C(=O)OC)(c3cc4c(cc3OC)N(C)[C@H]3[C@@](O)(C(N)=O)[C@H](O)[C@]5(CC)C=CCN6CC[C@]43[C@@H]65)C2)C1 (stereo partly drawn) | inactive |
| CN=C(NC)NCc1ccccc1 | inactive |
| CC(C)NCC(O)COc1ccccc1-n1cccc1 (stereo not drawn) | inactive |
| CN(CCO)CC(O)Cn1cnc2c1c(=O)n(C)c(=O)n2C (stereo not drawn) (tested in a mixture with another compound) | inactive |
| COc1ccccc1N1CCN(CCCC(=O)c2ccc(F)cc2)CC1 | inactive |
| CN[C@@H]1[C@@H](O)[C@@H](O[C@@H]2[C@@H](O)[C@H](OC3OC(CN)=CCC3N)[C@@H](N)C[C@H]2N)OC[C@]1(C)O (stereo partly drawn) | inactive |
| c1ccc2cc(C3=NCCN3)ccc2c1 | inactive |
| O=C(OC[C@H]1O[C@](O)(COC(=O)c2cccnc2)[C@@H](OC(=O)c2cccnc2)[C@@H]1OC(=O)c1cccnc1)c1cccnc1 | inactive |
| CCC(=O)OCC(=O)[C@@]1(OC(=O)CC)[C@@H](C)C[C@H]2[C@@H]3CCC4=CC(=O)C=C[C@]4(C)[C@@]3(F)[C@@H](O)C[C@@]21C | inactive |

| SMILES | Potency |
| --- | --- |
| Cc1cc(O)c2c(c1)O[C@@]1(C)CC[C@H]3C(C)(C)CCCC34CO[C@@H]2[C@H]41 (stereo partly drawn) | inactive |
| C#C[C@]1(O)CC[C@H]2[C@@H]3CCC4=C(CCC(=O)C4)[C@H]3CC[C@@]21C | inactive |
| OCC(S)CS (stereo not drawn) | inactive |
| CCCCCc1ccc(C)cc1O | inactive |
| NCCC(=O)[N-][C@@H](Cc1cnc[nH]1)C(=O)O.[Zn] | inactive |
| O=C(O)c1cc(N=Nc2ccc(O)c(C(=O)O)c2)ccc1O | inactive |
| O=C(O)c1c(Cl)c(Cl)c(Cl)c(Cl)c1-c1c2cc(I)c(=O)c(I)c-2oc2c(I)c(O)c(I)cc12 | inactive |
| CCC[C@@H]1C[C@@H](C(=O)N[C@@H]([C@H]2O[C@H](SC)[C@H](O)[C@@H](O)[C@H]2O)[C@H](C)Cl)N(C)C1 | inactive |
| CC(C)N=c1cc2n(-c3ccc(Cl)cc3)c3ccccc3nc-2cc1Nc1ccc(Cl)cc1 | inactive |
| C[C@@H]1CCC2[C@@H](C)[C@@H](O)O[C@@H]3O[C@@]4(C)CC[C@@H]1[C@@]23OO4 (stereo partly drawn) | inactive |
| CC(=O)N[C@@H](C=O)[C@@H](O)[C@H](O)[C@H](O)CO | inactive |
| CCOC(=O)C1=C(COCCN)NC(C)=C(C(=O)OC)C1c1ccccc1Cl (stereo not drawn) | inactive |
| CCOC(=O)[C@@H](N)CS | inactive |
| CC[C@@H]1/C=C(\C)C[C@H](C)C[C@H](OC)[C@H]2O[C@@](O)(C(=O)C(=O)N3CCCC[C@H]3C(=O)O[C@H](/C(C)=C/[C@@H]3CC[C@@H](Cl)[C@H](OC)C3)[C@H](C)[C@@H](O)CC1=O)[C@H](C)C[C@@H]2OC | inactive |
| CCCCCCCCCCCCCCCC(=O)O[C@@H]1CC(C)=C(/C=C/C(C)=C/C=C/C(C)=C/C=C/C=C(C)/C=C/C=C(C)/C=C/C2=C(C)C[C@@H](OC(=O)CCCCCCCCCCCCCCC)CC2(C)C)C(C)(C)C1 | inactive |
| CCCCCCC(=O)O[C@H]1CC[C@H]2[C@@H]3CCc4cc(O)ccc4[C@H]3CC[C@]12C | inactive |
| CN=C1C=CC(=C(c2ccc(N(C)C)cc2)c2ccc(N(C)C)cc2)C=C1 | inactive |
| CCCC1([C@H](O)C/C=C/[C@H]2[C@H](O)CC(=O)[C@@H]2CCCCCCC(=O)OC)CCC1 | inactive |
| C=C1C(=C/C=C2\CCC[C@]3(C)[C@@H]([C@H](C)/C=C/[C@H](C)C(C)C)CC[C@@H]23)C[C@@H](O)C[C@@H]1O | inactive |
